Assay results taken from PubChem BioAssay AID1159580 (chemical genetic matrix, 2015).
In all, about 5,500 compounds went through this assay and about 2,000 (36%) were called active. About 18% were inconclusive and are not listed. Rule as the data show it: active = normalized growth mostly below about 0.91 (no sharp cut-off); inconclusive = no clear call, values can overlap the other calls; inactive = mostly above about 0.92. The list shows a part of the results.

Experiment: chemical genetic growth profiling, strain panel (AID 1159580);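 also: tested at 20 µM; growth read once vehicle control cultures reached saturation at 30 °C; 1 = growth at the plate median or of vehicle wells; lower values mean less growth of the strain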
Conditions: S. cerevisiae deletion strains, growth OD
[1] = locus YAR019C, strain CDC15, active compounds read low
[2] = locus YBL105C, strain PKC1, active compounds read low
[3] = locus YBR135W, strain CKS1, active compounds read low
[4] = locus YBR136W, strain MEC1, active compounds read low
[5] = locus YBR160W, strain CDC28, active compounds read low
[6] = locus YDL017W, strain CDC7, active compounds read low
[7] = locus YDL028C, strain MPS1, active compounds read low
[8] = locus YDL101C, strain DUN1, active compounds read low
[9] = locus YDL108W, strain KIN28, active compounds read low
[10] = locus YDL132W, strain cdc53, active compounds read low
[11] = locus YDL214C, strain PRR2, active compounds read low
[12] = locus YDR052C, strain DBF4, active compounds read low
[13] = locus YDR054C, strain cdc34, active compounds read low
[14] = locus YDR226W, strain ADK1, active compounds read low
[15] = locus YDR477W, strain SNF1, active compounds read low
[16] = locus YER123W, strain YCK3, active compounds read low
[17] = locus YER133W, strain GLC7, active compounds read low
[18] = locus YFL009W, strain cdc4, active compounds read low
[19] = locus YFL029C, strain CAK1, active compounds read low
[20] = locus YFR003C, strain YPI1, active compounds read low
[21] = locus YFR019W, strain FAB1, active compounds read low
[22] = locus YFR028C, strain CDC14, active compounds read low
[23] = locus YGR040W, strain KSS1, active compounds read low
[24] = locus YGR052W, strain FMP48, active compounds read low
[25] = locus YGR092W, strain DBF2, active compounds read low
[26] = locus YHR030C, strain SLT2, active compounds read low
[27] = locus YHR079C, strain IRE1, active compounds read low
[28] = locus YHR082C, strain KSP1, active compounds read low
[29] = locus YHR205W, strain SCH9, active compounds read low
[30] = locus YIL147C, strain SLN1, active compounds read low
[31] = locus YJL095W, strain BCK1, active compounds read low
[32] = locus YJL128C, strain PBS2, active compounds read low
[33] = locus YJL157C, strain FAR1, active compounds read low
[34] = locus YJR016C, strain ILV3, active compounds read low
[35] = locus YJR066W, strain TOR1 (second series), active compounds read low
[36] = locus YJR066W, strain TOR1, active compounds read low
[37] = locus YKL048C, strain ELM1, active compounds read low
[38] = locus YKL067W, strain YNK1, active compounds read low
[39] = locus YKL101W, strain HSL1, active compounds read low
[40] = locus YKL193C, strain SDS22, active compounds read low
[41] = locus YKL203C, strain TOR2, active compounds read low
[42] = locus YLR113W, strain HOG1, active compounds read low
[43] = locus YLR133W, strain CKI1, active compounds read low
[44] = locus YLR403W, strain SFP1, active compounds read low
[45] = locus YML070W, strain DAK1, active compounds read low
[46] = locus YMR001C, strain CDC5, active compounds read low
[47] = locus YMR205C, strain PFK2 (second series), active compounds read low
[48] = locus YMR277W, strain FCP1, active compounds read low
[49] = locus YNL006W, strain LST8, active compounds read low
[50] = locus YNL020C, strain ARK1, active compounds read low
[51] = locus YNL161W, strain CBK1, active compounds read low
[52] = locus YNL183C, strain NPR1, active compounds read low
[53] = locus YNL207W, strain RIO2, active compounds read low
[54] = locus YNL222W, strain SSU72, active compounds read low
[55] = locus YNL307C, strain MCK1 (second series), active compounds read low
[56] = locus YOL078W, strain AVO1, active compounds read low
[57] = locus YOL136C, strain PFK27, active compounds read low
[58] = locus YOR061W, strain CKA2, active compounds read low
[59] = locus YOR119C, strain RIO1, active compounds read low
[60] = locus YOR231W, strain MKK1, active compounds read low
[61] = locus YOR329C, strain SCD5, active compounds read low
[62] = locus YPL031C, strain PHO85, active compounds read low
[63] = locus YPL153C, strain RAD53, active compounds read low
[64] = locus YPL204W, strain HRR25, active compounds read low
[65] = locus YPL209C, strain IPL1, active compounds read low
[66] = locus YPL256C, strain CLN2, active compounds read low
[67] = locus YPR025C, strain CCL1, active compounds read low
[68] = locus YPR106W, strain ISR1, active compounds read low
[69] = locus YPR111W, strain DBF20, active compounds read low
[70] = strain NNK1, active compounds read low
[71] = strain TSCII, active compounds read low
[72] = locus YAL013W, strain DEP1, active compounds read low
[73] = locus YDR150W, strain NUM1, active compounds read low
[74] = locus YMR263W, strain SAP30, active compounds read low
[75] = locus YNL128W, strain TEP1, active compounds read low
[76] = locus YNL153C, strain GIM3, active compounds read low
[77] = locus YPL241C, strain CIN2, active compounds read low

Measured: normalized growth

CC1C/C(=N/Nc2ccc(Br)cc2)c2cc(Cl)ccc2S1(=O)=O (centres undefined)
inactive: [1] 1.01 | [2] 0.996 | [3] 0.989 | [4] 0.999 | [5] 0.995 | [6] 0.997 | [7] 1 | [8] 0.988 | [9] 0.992 | [10] 0.986 | [11] 0.888 | [12] 0.998 | [13] 1 | [14] 0.986 | [15] 0.895 | [16] 0.82 | [17] 0.895 | [18] 0.991 | [19] 0.992 | [20] 0.998 | [22] 0.991 | [23] 0.893 | [24] 0.93 | [27] 0.647 | [28] 0.793 | [29] 0.728 | [30] 1 | [31] 0.8 | [32] 1 | [33] 0.801 | [34] 0.99 | [35] 0.783 | [36] 0.804 | [37] 0.906 | [38] 0.911 | [39] 0.9 | [40] 0.98 | [41] 0.92 | [42] 0.885 | [43] 0.848 | [44] 0.763 | [45] 0.841 | [46] 0.995 | [47] 0.903 | [48] 0.982 | [49] 0.984 | [50] 0.837 | [51] 0.987 | [52] 0.908 | [53] 0.992 | [54] 0.986 | [55] 0.667 | [56] 0.99 | [57] 0.8 | [59] 0.839 | [60] 0.879 | [61] 0.998 | [62] 0.868 | [63] 0.854 | [64] 0.855 | [65] 0.988 | [66] 0.879 | [67] 0.995 | [68] 0.998 | [69] 0.992 | [70] 0.994 | [71] 0.994
active: [21] 0.732 | [25] 0.397 | [26] 0.462 | [58] 0.507

CC1C/C(=N/Nc2ccc(Br)cc2)c2cc(Cl)ccc2S1 (centres undefined)
active: [1] 0.535 | [2] 0.485 | [3] 0.429 | [4] 0.497 | [5] 0.58 | [6] 0.525 | [7] 0.396 | [8] 0.458 | [9] 0.598 | [10] 0.546 | [11] 0.161 | [12] 0.703 | [13] 0.333 | [15] 0.146 | [16] 0.166 | [17] 0.213 | [18] 0.434 | [19] 0.404 | [20] 0.433 | [21] 0.124 | [23] 0.187 | [24] 0.215 | [25] 0.125 | [26] 0.193 | [27] 0.192 | [28] 0.277 | [29] 0.0907 | [30] 0.409 | [31] 0.15 | [32] 0.318 | [33] 0.168 | [34] 0.343 | [35] 0.117 | [36] 0.224 | [37] 0.198 | [38] 0.185 | [39] 0.187 | [40] 0.498 | [41] 0.182 | [42] 0.235 | [43] 0.128 | [44] 0.0605 | [45] 0.151 | [46] 0.644 | [47] 0.163 | [48] 0.519 | [49] 0.265 | [50] 0.141 | [51] 0.383 | [52] 0.194 | [53] 0.624 | [54] 0.369 | [55] 0.114 | [56] 0.529 | [57] 0.158 | [58] 0.12 | [59] 0.158 | [60] 0.187 | [61] 0.303 | [62] 0.147 | [63] 0.126 | [64] 0.131 | [65] 0.385 | [66] 0.208 | [67] 0.41 | [70] 0.545 | [71] 0.644
inactive: [14] 0.931 | [69] 0.9

Cc1nc2n(c(=O)c1CCN1CCC(c3noc4cc(F)ccc34)CC1)CCCC2
inactive: [72] 0.998 | locus YAL040C, strain CLN3, active compounds read low 1.02 | locus YCL061C, strain MRC1 (second series), active compounds read low 1.01 | [73] 1 | locus YDR363W, strain ESC2, active compounds read low 0.988 | locus YER002W, strain NOP16, active compounds read low 1 | locus YGR229C, strain SMI1, active compounds read low 1 | [74] 1 | locus YMR307W, strain GAS1, active compounds read low 1.02 | [75] 1.03 | [76] 1.01 | locus YNL175C, strain NOP13, active compounds read low 1.01 | locus YNL197C, strain WHI3, active compounds read low 1.01 | locus YNL224C, strain SQS1, active compounds read low 1 | locus YOR083W, strain WHI5 (second series), active compounds read low 1 | [77] 1

Cc1cc(CN2CC(C)OC(C)C2)cc(C)c1O (centres undefined)
inactive: [72] 1.01 | locus YBR229C, strain ROT2, active compounds read low 1.01 | [8] 1.09 | [73] 1.08 | locus YEL061C, strain CIN8, active compounds read low 0.997 | locus YGR078C, strain PAC10, active compounds read low 1.02 | [26] 1.03 | locus YHR087W, strain rtc3, active compounds read low 0.976 | locus YJR043C, strain POL32, active compounds read low 1.03 | locus YJR075W, strain HOC1, active compounds read low 1 | locus YKL190W, strain CNB1, active compounds read low 0.974 | locus YLR039C, strain RIC1, active compounds read low 1.05 | locus YLR058C, strain SHM2 (second series), active compounds read low 0.991 | locus YLR085C, strain ARP6, active compounds read low 1.03 | locus YLR262C, strain YPT6, active compounds read low 0.954 | locus YML094W, strain GIM5, active compounds read low 0.996 | locus YMR219W, strain ESC1, active compounds read low 0.997 | [74] 1.05 | [75] 0.988 | [76] 1.04 | locus YNL298W, strain CLA4 (second series), active compounds read low 1.02 | locus YNL322C, strain KRE1, active compounds read low 0.994 | locus YNR030W, strain Alg12, active compounds read low 0.992 | locus YOL006C, strain TOP1, active compounds read low 0.975 | locus YPL055C, strain LGE1, active compounds read low 1.01 | [77] 1.03 | locus YPR135W, strain CTF4, active compounds read low 1.04

O=C(Nc1ccc(Cl)cc1)O/N=C\c1ccn(-c2ccccc2)n1
active: [26] 0.611 | [29] 0.559 | [35] 0.605 | [42] 0.6 | [66] 0.662
inactive: [1] 0.958 | [2] 0.963 | [3] 0.95 | [4] 0.937 | [5] 0.962 | [6] 0.971 | [7] 0.955 | [8] 0.975 | [9] 0.941 | [10] 0.954 | [11] 0.8 | [12] 0.982 | [13] 0.952 | [14] 0.965 | [15] 0.859 | [16] 0.811 | [17] 0.882 | [18] 0.961 | [19] 0.955 | [20] 0.96 | [21] 0.956 | [22] 0.953 | [23] 0.876 | [24] 0.845 | [25] 0.775 | [27] 0.654 | [28] 0.835 | [30] 0.953 | [31] 0.738 | [32] 0.877 | [33] 0.857 | [34] 0.961 | [36] 0.834 | [37] 0.886 | [38] 0.82 | [39] 0.798 | [40] 0.948 | [41] 0.947 | [43] 0.829 | [44] 0.87 | [45] 0.804 | [46] 0.95 | [47] 0.779 | [48] 0.948 | [49] 0.954 | [50] 0.782 | [51] 0.97 | [52] 0.732 | [53] 0.954 | [54] 0.946 | [55] 0.785 | [56] 0.956 | [57] 0.797 | [58] 0.875 | [59] 0.929 | [60] 0.688 | [61] 0.954 | [62] 0.851 | [63] 0.885 | [64] 0.869 | [65] 0.959 | [67] 0.953 | [68] 0.937 | [69] 0.929 | [70] 0.903 | [71] 0.95
